Screens (PubChem BioAssay)
Pyk2 oligo antag: antagonists of Pyk2 self-association, primary screen, Q293 cells, FERM NanoBiT luminescence, HTS; Protein-tyrosine kinase 2-beta (Homo sapiens), Q14289; hits give low values; z-score (the deposit names both 25 µM and 10 µM); 99,000 tested, 0.83% active;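 active = Z-score of -3 or lower, scaled per plate to the spread of control and sample wells; inactive = z-score above -3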;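 note: negative z-score means lost luminescence so less FERM oligomerization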
CYP2C9 inhib: blockers of cytochrome P450 2C9 activity – biochemical, luminescence, ADME assay, primary screen. CYP2C9 Supersomes, luciferin-H conversion. inhibition, % at 5 µM. 96,000 tested, 20% active;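 active = blocking of liver enzyme CYP2C9 beyond about 50% at 5 µM, limit read from the data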
CYP2C19 act: human CYP2C19 activators, primary screen, biochemical, luminescence; 96,000 tested, under 10 active; AID 1025, 2008; Cytochrome P450 2C19 (Homo sapiens), P33261; recombinant CYP2C19, luciferin-H EGE luminescence; hits give high values; 0 = fully inhibited enzyme, 1 = untreated enzyme; activation factor at 5 µM;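 active = activation factor of at least 2 at 5 µM in the primary screen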;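 note: 0 = wells with 2.5 mM tranylcypromine and 1 = vehicle-only wells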
Target sequence (P33261 whole entry, looked up): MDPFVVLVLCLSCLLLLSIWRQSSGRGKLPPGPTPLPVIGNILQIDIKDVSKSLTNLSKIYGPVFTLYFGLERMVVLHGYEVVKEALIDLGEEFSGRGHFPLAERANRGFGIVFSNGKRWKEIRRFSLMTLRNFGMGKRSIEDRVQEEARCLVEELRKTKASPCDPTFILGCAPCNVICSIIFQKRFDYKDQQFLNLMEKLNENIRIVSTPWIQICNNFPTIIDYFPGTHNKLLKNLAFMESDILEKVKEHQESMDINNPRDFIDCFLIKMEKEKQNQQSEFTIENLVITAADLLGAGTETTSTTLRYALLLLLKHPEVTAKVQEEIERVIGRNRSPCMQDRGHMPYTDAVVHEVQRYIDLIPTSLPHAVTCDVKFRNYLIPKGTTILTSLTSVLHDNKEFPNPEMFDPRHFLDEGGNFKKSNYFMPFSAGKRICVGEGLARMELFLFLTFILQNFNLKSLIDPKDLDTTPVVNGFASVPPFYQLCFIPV
CYP2C9 activ: human CYP2C9 activators, primary screen, biochemical, luminescence | 96,000 tested, 1.4% active | recombinant CYP2C9, luciferin-H conversion; hits give high values; factor 1 = untreated enzyme, 0 = blocked | activation factor at 5 µM | Cytochrome P450 2C9 (Homo sapiens), P11712;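 active = activation factor of 2 or more for CYP2C9 at a 5 µM dose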;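 note: 0 = sulfaphenazole-blocked wells and 1 = vehicle-only wells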
CYP2C19 inh: blockers of cytochrome P450 2C19 activity – biochemical, luminescence, ADME assay, primary screen; P33261; CYP2C19 Supersomes, luciferin-H EGE luminescence, 30 min; inhibition, % at 5 µM; 96,000 tested, 21% active;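 active = CYP2C19 inhibition above a set limit at 5 µM in the primary screen, cut at about 50% in these data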;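 note: plate controls were negative control wells for no effect and 2.5 mM tranylcypromine positive control for full effect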
Active calls of the source: *; x = no result given. Only some compounds are listed: those with a hit (about 28% of all), similar ones and a draw of the others.

SMILES	Pyk2 oligo antag	CYP2C9 inhib	CYP2C19 act	CYP2C9 activ	CYP2C19 inh
COC(=O)c1cc(OC)c(OC)cc1NC(=O)Cn1nnc(-c2ccccc2Cl)n1	0.28	19.2	0.9	0.8	13.6
Cc1nn(C)c(C)c1S(=O)(=O)N1CCC(C(=O)NCCC2=CCCCC2)CC1	x	-110.1	1.2	2.1*	-16.3
CC(c1ccccc1F)n1cc(C(=O)NCc2ccncc2)nn1 (stereo not drawn)	0.34	69.1*	0.5	0.3	53.6*
O=C(CCCn1c(=O)c2ccccc2n(CC(=O)NCc2ccco2)c1=O)NCc1ccco1	-0.61	40.9	1	0.6	3.2
COc1ccc(C(=O)NCCn2ccc3ccccc32)c(OC)c1	-0.25	4.9	0	1	99.8*
[O-]C1=N/[N+](=C/c2ccccc2Cl)CC1	-0.42	-34.5	1.2	1.3	-19.1
Cc1cc(NC(=O)Cc2cccs2)nn1CC(=O)NCc1ccco1	-0.38	-11.3	1	1.1	0.7
O=c1ccn(Cc2ccccc2)c(=O)n1Cc1ccccc1	0.51	15.9	0.2	0.8	78.4*
CCc1ccc(CNCCSc2nnnn2C)cc1	0.11	6.6	0.3	0.9	70.2*
O=[N+]([O-])c1cccc(CN(CCO)Cc2ccccc2)c1	0.4	36.1	0.6	0.6	40.7
Cc1ccc(=O)n(C(C(=O)NCc2ccco2)C(=O)c2ccc(F)cc2)c1 (stereo not drawn)	-0.08	-9.0	0.9	1.1	6.5
CCOc1cc(Cl)c(NC(=O)c2ccco2)cc1OCC	2.73	x	x	x	x
Cc1ccc(Cl)cc1Nc1nc(-c2sc(NC(=O)c3ccccc3)nc2C)cs1	x	76.6*	0.5	0.2	52.1*
COCCNC(=O)c1c(CSc2ccc(F)cc2)noc1C(=O)NCc1ccccc1	x	5.6	0.9	0.9	12.6
CCn1c2ccccc2c2cc(NC(=O)CSc3nnc(-c4ccccc4)o3)ccc21	-2.11	77.7*	0.1	0.2	94.9*
CCC1CCC/C1=N\NC(=O)c1cc(C)[nH]n1 (stereo not drawn)	1.91	8.6	0.8	0.9	19.8
O=C(NCc1ccncc1)c1cnccn1	-0.26	4.1	1	1	-1.0
COc1ccc(N2CCN(C(=O)Cn3c(=O)[nH]c4ccsc4c3=O)CC2)cc1	-0.01	-12.2	1.1	1.1	-8.7
Cc1occc1C(=O)Nc1ccc2c(c1)OCO2	-0.13	3.6	0.5	1	54.1*
CCn1c(SCC(=O)NCCOC)nc2sc3c(c2c1=O)CCCC3	0.41	79.7*	0.5	0.2	49.4
COc1ccc(C(=O)NC(=S)NC(C)(C)C)cc1Br	-1.28	2.5	0.9	1	11.4
CC(C)CCNC(=O)NC(=O)CSc1nnc(COc2ccccc2Cl)o1	0.69	53.2*	0.5	0.5	49.6
CC(=O)c1ccc(NC2c3ncccc3C(=O)N2Cc2ccc(F)cc2)cc1 (stereo not drawn)	-1.19	31.7	0.2	0.7	76.3*
CC(=O)Nc1ccc(NC(=O)Oc2ccccc2)cc1	-0.07	9.7	0.9	0.9	9.7
CC(=O)c1cccc(NC(=O)c2ccc(Br)o2)c1	0	28.3	0.5	0.7	46.8
SMILES	Pyk2 oligo antag	CYP2C9 inhib	CYP2C19 act	CYP2C9 activ	CYP2C19 inh
O=C(CCCCn1c(=O)c2ccccc2n(Cc2ccc(F)cc2Cl)c1=O)NCc1ccco1	0.18	83.7*	0.1	0.2	88.2*
O=C(Nc1cccc(F)c1)C1CC(=O)N(c2ccc(Cl)cc2)C1 (stereo not drawn)	0.75	70.9*	0.1	0.3	87.6*
COC(=O)c1ccc(C)c(NC(=O)CCSc2ccc(Cl)cc2)c1	0.76	38.6	0.5	0.6	49.3
CCOC(=O)c1c(N2C(=O)Nc3cc(Cl)c(Cl)cc3N2O)sc2c1CCCCC2	-0.8	69.6*	0.8	0.3	17.4
CCn1cc(C(=O)OCC(=O)Nc2cccc(S(=O)(=O)N3CCOCC3)c2)c(=O)c2ccc(C)nc21	1.84	67.1*	0.6	0.3	36.9
Cc1ccc(S(=O)(=O)N2CCN(C(=O)CSc3nc4ccccc4c(=O)[nH]3)CC2)c(C)c1	-0.8	25.9	1	0.7	-2.2
O=C(CCN1CCc2ccccc21)c1ccc2c(c1)OCCO2	0.71	7.9	0.2	0.9	84.0*
COc1cc2cc(CN(Cc3nnnn3Cc3ccco3)C3CCCCC3)c(=O)[nH]c2cc1OC	-0.06	11.9	0.8	0.9	18.0
CCCCCNC(=O)c1ccc2c(=O)[nH]c3c(C(=O)NCC4CCCO4)sc(=S)n3c2c1 (stereo not drawn)	-1.52	94.9*	0.7	0.1	34.8
Nc1c(C(=O)NC2CCCCC2)c2nc3ccccc3nc2n1/N=C/c1ccco1	x	34.0	1	0.7	1.2
CCCOc1nc2c(c(=O)n(C)c(=O)n2C)n1Cc1cccc2ccccc12	-1.54	47.3	0.8	0.5	24.1
COc1cc(Cn2c(-c3nonc3N)nc3ccccc32)ccc1C	-1.32	74.3*	0.6	0.3	41.5
COc1cccc(CNC(=O)Nc2cccs2)c1	0.11	53.9*	0.1	0.5	86.0*
CN(C)c1nc(N)nc(-c2ccco2)n1	-1	-11.1	1.1	1.1	-10.5
Cc1c(Cc2ccccc2)c(=O)oc2c(CN(C)C)c(O)c(Cl)cc12	-0.1	x	x	x	x
O=C(Nc1ccccc1)NC1(C(=O)NCCCN2CCOCC2)CCCCC1	0.37	1.4	1	1	0.1
CSc1nnc2c3ccccc3n(CCc3ccccc3)c2n1	-3.3*	8.9	0.4	0.9	60.9*
COCCCNC(=O)COc1ccc(S(=O)(=O)NCc2ccccc2)cc1Cl	0.6	x	x	x	x
COc1ccccc1C(=O)NCCCn1cc(Br)c(C)n1	-0.23	20.8	0.3	0.8	73.1*
Cn1nnnc1SCCNC/C=C/c1ccccc1	0.04	8.3	0.2	0.9	79.5*
Cc1nc2ncnn2c(N2CCC(C(=O)NC3CCCC3)CC2)c1Cc1ccccc1	0.42	60.0*	0.3	0.4	66.3*
N#Cc1ccccc1NC(=O)CSc1nnc(-c2ccc(F)cc2)n1-c1ccccc1	-0.51	45.1	0.4	0.5	63.4*
COc1cccc(OCc2cc(C3Nc4ccccc4C(=O)N3Cc3ccco3)ccc2OC)c1 (stereo not drawn)	-1.01	x	x	x	x
CC(=O)c1sc2nc(C)cc(C)c2c1N	0.65	4.7	1	1	-1.8
CN(CC(=O)N1CCN(C2CCCCC2)CC1)S(=O)(=O)c1cccc2nsnc12	0.67	12.2	1.1	0.9	-9.5
Cc1nnc(SCC(=O)Nc2nccs2)[nH]c1=O	0.5	-12.0	1	1.1	4.4
COC(=O)C1=C(C)Nc2ncnn2C1c1ccc(OC(=O)c2ccccc2)cc1 (stereo not drawn)	0	-22.3	0.6	1.2	40.3
COc1cccc(CNC(=O)C2CCN(S(=O)(=O)c3cccs3)CC2)c1	0.37	20.7	0.7	0.8	31.9
